FAS TE block: inhibitors of human fatty acid synthase thioesterase domain; inhibition, % at 15 µM; recombinant FAS-TE, OMFH fluorogenic substrate, fluorescence endpoint; actives 0.67% (n = 360,000); P49327;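 active means compounds whose normalised, plate-corrected inhibition of enzyme fluorescence in the single-dose primary screen is 50% or more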;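 further: 0% = DMSO with enzyme and 100% = substrate without enzyme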
Myeloid diff MLP: myeloid differentiation induction; ER-HoxA9 myeloid progenitors, lysozyme-GFP differentiation, flow cytometry; calls only at 10 µM; actives 1% (n = 360,000); AID 624256;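 active means normalized GFP-positive differentiation at or above the plate's own cutoff, the solvent-only control mean plus 3 SD; inconclusive means no clear call, values can overlap the other calls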;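 further: cells exposed to compound for four days before flow analysis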
NadD block: NadD (S. aureus) enzyme inhibition; purified NadD enzyme, colorimetric absorbance read-out; inhibition, % at 20 µM; actives 0.78% (n = 360,000); in the data active means inhibition above about 26%
CRFR2-BP antag: antagonists of CRF-binding protein/CRF-R2 receptor complex | inhibition, % at 11.8 µM | HEK293 CRF-R2/CRF-BP, CRF-induced calcium fluorescence | actives 0.59% (n = 350,000);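 active means inhibition of the ligand-induced calcium signal above about 50% at the single tested concentration, limit read from the data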
CendR NRP1 mod: modulators of CendR peptide binding to human neuropilin-1; FAM-RPARPAR peptide binding to NRP-1, fluorescence polarization; inhibition, % at 25 µM; actives 0.85% (n = 360,000);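 active means inhibition or corrected inhibition above about 18%, plus a signal ratio from 0.5 to 1.5, limit read from the data, passing the limit was not always enough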
Target sequence (O14786 whole entry, looked up): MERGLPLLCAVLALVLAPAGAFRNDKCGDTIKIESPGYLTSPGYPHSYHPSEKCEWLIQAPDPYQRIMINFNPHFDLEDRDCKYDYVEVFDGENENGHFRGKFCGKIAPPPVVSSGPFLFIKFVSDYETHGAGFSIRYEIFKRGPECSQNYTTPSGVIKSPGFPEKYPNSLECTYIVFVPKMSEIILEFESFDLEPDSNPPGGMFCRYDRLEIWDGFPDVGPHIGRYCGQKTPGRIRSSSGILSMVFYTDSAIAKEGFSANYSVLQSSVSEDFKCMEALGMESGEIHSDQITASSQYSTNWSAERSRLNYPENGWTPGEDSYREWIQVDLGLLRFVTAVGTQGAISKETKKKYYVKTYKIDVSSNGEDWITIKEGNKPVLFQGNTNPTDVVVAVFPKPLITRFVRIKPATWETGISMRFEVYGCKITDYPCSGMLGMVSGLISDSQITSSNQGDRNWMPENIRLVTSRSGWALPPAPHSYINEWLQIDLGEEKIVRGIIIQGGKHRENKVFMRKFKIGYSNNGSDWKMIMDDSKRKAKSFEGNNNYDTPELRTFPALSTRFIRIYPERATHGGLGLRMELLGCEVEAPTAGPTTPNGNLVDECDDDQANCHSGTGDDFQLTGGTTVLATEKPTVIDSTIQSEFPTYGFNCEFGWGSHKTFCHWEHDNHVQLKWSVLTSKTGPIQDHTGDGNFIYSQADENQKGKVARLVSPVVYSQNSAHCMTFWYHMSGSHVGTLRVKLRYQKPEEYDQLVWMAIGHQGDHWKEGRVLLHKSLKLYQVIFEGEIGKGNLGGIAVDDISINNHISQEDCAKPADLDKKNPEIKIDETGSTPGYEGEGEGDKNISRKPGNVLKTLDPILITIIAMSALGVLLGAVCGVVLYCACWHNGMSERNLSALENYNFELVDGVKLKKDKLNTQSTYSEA
Numbers without * were called inactive; i = inactive; ? = inconclusive; . = no result shown; + = active, no number. In the library only some 3.6% were active in any assay of this set; here they are far more common.

SMILES	FAS TE block	Myeloid diff MLP	NadD block	CRFR2-BP antag	CendR NRP1 mod
COc1cc(-c2nc(CN3CCN(c4ncccn4)CC3)c(C)o2)ccc1F	-1	i	-5	-1	5
Cc1nc(C(F)(F)F)ccc1C(=O)N1CCC1(C)C(=O)NS(=O)(=O)c1cccc(C#N)c1 (stereo not drawn)	-9	i	-3	.	-2
O=C1CC(/C=C/c2ccccn2)=Nc2ccccc2N1	-4	i	1	-14	-15
Cc1ccc(N/C(=N/S(=O)(=O)c2cccs2)c2ccccc2)c(C)c1	-1	+	-3	9	7
Cn1cncc1C(=O)c1ccccc1	-5	i	-8	2	17
CC(=O)Nc1ncc2c(n1)CC(c1ccco1)CC2=O (stereo not drawn)	-6	i	3	3	-7
Cn1cnc(S(=O)(=O)N2CCCCC2c2cc(C(=O)NCc3ccc(Cl)c(Cl)c3)no2)c1 (stereo not drawn)	3	i	-1	.	-6
COCCn1c(C)cc(/C=N/NC(=O)c2cc3ccccc3cc2O)c1C	1	i	35*	3	-6
Cc1ccc(C(=O)CSc2cc(C)nc(SCC(=O)c3ccccc3)n2)cc1	24	i	7	4	1
COc1cc(OC)cc(C(=O)N2CCCC(Nc3ccc(F)cc3)C2)c1 (stereo not drawn)	-4	i	-1	-9	22*
Cn1c(=O)c2ccccc2n(Cc2ccccc2F)c1=O	-3	i	-1	-22	2
COc1ccccc1CNc1ccc2c(c1)CCC2	-1	+	-3	-3	-47
COc1ccc(Cc2c(-c3ccccc3)nc3ccc(Cl)cn23)c(C)c1	-4	i	8	.	-29
CC1CCCC(C)N1C(=O)COC(=O)c1cccs1 (stereo not drawn)	-5	i	2	62*	1
CCN(CC)C(=O)CSc1nnc2nnc3cc(OC)ccc3n12	-20	+	-2	-12	54
COc1cc(OC)cc(C(=O)N2CCC(n3c(C)nc4cc(F)ccc43)CC2)c1	-3	+	6	-16	2
CC(NC(=O)C1CCCN1S(=O)(=O)c1cccc2cccnc12)c1ccccc1 (stereo not drawn)	-3	i	-1	-8	-7
Cc1cccc(Oc2sc(C(=O)c3ccccc3)c(N)c2C#N)c1	27	i	-5	3	31*
Cc1cc(SCC(=O)c2cc(C)n(C)c2C)nc2ccccc12	-1	i	0	39	42*
COc1ccc(C2=CN(Cc3ccccc3)C(c3ccccc3)CC2=O)cc1 (stereo not drawn)	17	i	-1	2	21*
Cc1c(NC(=O)c2c(O)c3ccccc3n(C)c2=O)c(=O)n(-c2ccccc2)n1C	-13	i	5	-10	32*
C/C(=N\NC(=O)c1cccc(S(=O)(=O)N2CCCC2)c1)c1ccc(OCC(=O)N(C)C)cc1	-10	i	-6	-6	-1
Cn1cnc([N+](=O)[O-])c1S(=O)(=O)Oc1cccc2ccccc12	66*	?	-2	22	-32
O=C(COc1ccc2ccccc2c1)N1CCN(C(=O)c2ccc([N+](=O)[O-])cc2)CC1	8	i	-2	72*	2
COc1ccc(N/C=C/C(=O)C(C)(C)C)cc1	1	i	1	-6	31*
SMILES	FAS TE block	Myeloid diff MLP	NadD block	CRFR2-BP antag	CendR NRP1 mod
O=C(COC(=O)c1cc(S(=O)(=O)N2CCOCC2)ccc1F)Nc1ccc(Cl)cn1	2	i	5	-6	-29
S=c1[nH]nc(-c2cc(-c3ccccc3)n[nH]2)n1/N=C/c1c(Cl)cccc1Cl	16	+	26	-9	-1
COc1ccccc1N(CC(=O)NCCSCc1ccccc1)S(=O)(=O)c1ccc(C)cc1	28	i	-7	9	19*
COc1cccc(/C(O)=C/c2nc3ccc(C(=O)NCCc4cccc(C)c4)cc3[nH]c2=O)c1	-12	+	25	-61	-61
Cc1cc2nc(NC(=O)C3(C)CCCN(C(C)C)C3)[nH]c2cc1C (stereo not drawn)	-4	i	-8	.	-2
COC(=O)C1(C(=O)OC)C[C@H](c2cccs2)N(Cc2ccccc2OC)[C@@H]1c1ccc(F)cc1	.	i	.	.	-2
Cn1nc(C2CC2)cc1NC(=O)C1(C)CCN1C(=O)CC(c1ccccc1)c1ccccc1 (stereo not drawn)	3	i	2	.	-8
COc1cccc(S(=O)(=O)N(C)C[C@H]2Oc3ncc(Br)cc3C(=O)N([C@@H](C)CO)C[C@@H]2C)c1	-3	i	1	14	9
CC(=O)N1CCc2[nH]c3ccc(C)cc3c2C1	-2	i	0	-36	19
C(=N\NC1=Nc2cccc3cccc1c23)/c1ccccc1	19	i	6	-74	-10
COc1cccc2c1OCC/C2=N\NC(=O)COc1ccccc1C	-3	i	0	-31	32*
COc1ccc(-c2nn(-c3ccccc3)cc2N)cc1	1	+	-2	10	-2
Cc1ccc(Nc2nc(-c3ccc(S(=O)(=O)N4CCOCC4)cc3)cs2)cc1Cl	30	i	29	-39	6
COC(=O)C(C(=O)OC)c1ccccc1NC(=O)OCc1ccccc1	.	i	.	.	-5
Cc1cc([N+](=O)[O-])ccc1NCc1ccc2ccccc2c1	32	i	-3	18	-14
CCn1c(C)nc2cc(OC)ccc21	0	i	-6	15	21*
CCN(C[C@H]1N[C@@](CC)(C(=O)OC)[C@H]2C(=O)N(Cc3ccccc3)C(=O)[C@@H]12)C(=O)Nc1ccc(OC)cc1	-5	+	4	-19	-10
CC(=O)Nc1c(O)nc(SCC(=O)Nc2nnc(SCc3ccccc3)s2)[nH]c1=O	-5	i	-4	0	-17
COC(=O)c1c(C)[nH]c(C(=O)/C=C/c2ccccc2)c1C	-6	+	-6	6	4
COc1ccc(NC(=S)Nn2cnnc2)cc1OC	-7	i	-2	4	6
Cc1sc2ncn(CC(=O)N3CCCC(C)C3)c(=O)c2c1S(=O)(=O)N1CCCCC1 (stereo not drawn)	-2	i	-1	8	8
Cc1cc(/C=N/Nc2ccc([N+](=O)[O-])cn2)c(C)n1-c1ccccc1	-22	i	31*	-6	-19
C[C@@]12CCC3[C@@](CCC4[C@@]3(C)CCC[C@@]4(C)C(=O)NC3CCCCC3)(CC1=O)C2 (stereo partly drawn)	28	i	-2	-2	32*
Cc1ccc(N2C(=O)C(Cl)=C(NCc3ccccc3)C2=O)c(C)c1	9	i	-2	0	21*
COc1ccc(C(=O)CC(=O)C(=O)Nc2ccc(Cl)cc2)cc1	4	i	-5	-5	5
CC(C)C(NC(=O)c1ccco1)C(=O)NC1CCCCCC1 (stereo not drawn)	-4	i	3	105*	4
O=C(c1ccc2c(c1)OCO2)N1CCCc2ccccc21	-3	i	2	16	-2
